From PubChem BioAssay AID1159580 (chemical genetic matrix, 2015)
The whole screen tested about 5,500 compounds, of which about 2,000 (36%) were called active. Inconclusive results (about 18%) are left out. Cut-off read from the data, not from the text of the source: active = normalized growth mostly below about 0.91 (no sharp cut-off); inconclusive = no clear call, values can overlap the other calls; inactive = mostly above about 0.92. Some of the results follow.

Assay: chemical genetic growth profiling, strain panel (AID 1159580);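 note: tested at 20 µM; growth read once vehicle control cultures reached saturation at 30 °C; 1 = growth at the plate median or of vehicle wells; lower values mean less growth of the strain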
Conditions: S. cerevisiae deletion strains, growth OD
[1] = locus YHR030C, strain SLT2, hits give low values
[2] = locus YHR079C, strain IRE1, hits give low values
[3] = locus YJL095W, strain BCK1, hits give low values
[4] = locus YJR066W, strain TOR1, hits give low values
[5] = locus YLR113W, strain HOG1, hits give low values
[6] = locus YNL183C, strain NPR1, hits give low values
[7] = locus YOR231W, strain MKK1, hits give low values
[8] = locus YPL256C, strain CLN2, hits give low values

Measured: normalized growth

OC(CNCc1ccc(Cl)cc1)CO/N=C\C1=C(Cl)c2cc(Cl)ccc2OC1 (stereo not given)
inactive: locus YAR019C, strain CDC15, hits give low values 0.962 | locus YBL105C, strain PKC1, hits give low values 0.981 | locus YBR135W, strain CKS1, hits give low values 0.981 | locus YBR136W, strain MEC1, hits give low values 0.957 | locus YBR160W, strain CDC28, hits give low values 0.988 | locus YDL017W, strain CDC7, hits give low values 0.986 | locus YDL028C, strain MPS1, hits give low values 0.975 | locus YDL101C, strain DUN1, hits give low values 0.987 | locus YDL108W, strain KIN28, hits give low values 0.967 | locus YDL132W, strain cdc53, hits give low values 0.979 | locus YDL214C, strain PRR2, hits give low values 0.925 | locus YDR052C, strain DBF4, hits give low values 0.989 | locus YDR054C, strain cdc34, hits give low values 0.98 | locus YDR226W, strain ADK1, hits give low values 0.97 | locus YDR477W, strain SNF1, hits give low values 0.974 | locus YER123W, strain YCK3, hits give low values 0.867 | locus YER133W, strain GLC7, hits give low values 0.933 | locus YFL009W, strain cdc4, hits give low values 0.976 | locus YFL029C, strain CAK1, hits give low values 0.963 | locus YFR003C, strain YPI1, hits give low values 0.981 | locus YFR019W, strain FAB1, hits give low values 0.921 | locus YFR028C, strain CDC14, hits give low values 0.96 | locus YGR040W, strain KSS1, hits give low values 0.97 | locus YGR052W, strain FMP48, hits give low values 1 | locus YGR092W, strain DBF2, hits give low values 0.928 | [1] 0.871 | [2] 0.931 | locus YHR082C, strain KSP1, hits give low values 0.966 | locus YHR205W, strain SCH9, hits give low values 0.949 | locus YIL147C, strain SLN1, hits give low values 0.969 | [3] 0.915 | locus YJL128C, strain PBS2, hits give low values 0.933 | locus YJL157C, strain FAR1, hits give low values 0.971 | locus YJR016C, strain ILV3, hits give low values 0.991 | locus YJR066W, strain TOR1 (second series), hits give low values 1 | [4] 0.944 | locus YKL048C, strain ELM1, hits give low values 0.931 | locus YKL067W, strain YNK1, hits give low values 0.937 | locus YKL101W, strain HSL1, hits give low values 0.923 | locus YKL193C, strain SDS22, hits give low values 0.981 | locus YKL203C, strain TOR2, hits give low values 0.983 | [5] 0.87 | locus YLR133W, strain CKI1, hits give low values 0.96 | locus YLR403W, strain SFP1, hits give low values 0.996 | locus YML070W, strain DAK1, hits give low values 0.924 | locus YMR001C, strain CDC5, hits give low values 0.985 | locus YMR205C, strain PFK2 (second series), hits give low values 0.949 | locus YMR277W, strain FCP1, hits give low values 0.981 | locus YNL006W, strain LST8, hits give low values 0.99 | locus YNL020C, strain ARK1, hits give low values 0.963 | locus YNL161W, strain CBK1, hits give low values 0.983 | [6] 0.932 | locus YNL207W, strain RIO2, hits give low values 0.97 | locus YNL222W, strain SSU72, hits give low values 0.979 | locus YNL307C, strain MCK1 (second series), hits give low values 0.934 | locus YOL078W, strain AVO1, hits give low values 0.984 | locus YOL136C, strain PFK27, hits give low values 0.921 | locus YOR061W, strain CKA2, hits give low values 0.969 | locus YOR119C, strain RIO1, hits give low values 0.957 | [7] 0.918 | locus YOR329C, strain SCD5, hits give low values 0.977 | locus YPL031C, strain PHO85, hits give low values 0.975 | locus YPL153C, strain RAD53, hits give low values 0.984 | locus YPL204W, strain HRR25, hits give low values 0.994 | locus YPL209C, strain IPL1, hits give low values 0.981 | [8] 0.864 | locus YPR025C, strain CCL1, hits give low values 0.981 | locus YPR106W, strain ISR1, hits give low values 0.963 | locus YPR111W, strain DBF20, hits give low values 0.962 | strain NNK1, hits give low values 0.959 | strain TSCII, hits give low values 0.979

CC1(C)CCC2=C(O1)c1ccccc1C(=O)C2=O
inactive: locus YAL040C, strain CLN3, hits give low values 1.02 | locus YER002W, strain NOP16, hits give low values 1 | locus YGR078C, strain PAC10, hits give low values 0.977 | locus YMR263W, strain SAP30, hits give low values 0.956 | locus YNL175C, strain NOP13, hits give low values 0.973 | locus YNL197C, strain WHI3, hits give low values 0.926 | locus YNL224C, strain SQS1, hits give low values 1 | locus YOR083W, strain WHI5 (second series), hits give low values 0.938
active: locus YAL013W, strain DEP1, hits give low values 0.879 | locus YCL061C, strain MRC1 (second series), hits give low values 0.876 | locus YDR150W, strain NUM1, hits give low values 0.857 | locus YDR363W, strain ESC2, hits give low values 0.706 | locus YPL055C, strain LGE1, hits give low values 0.769 | locus YPL241C, strain CIN2, hits give low values 0.861

C=C(NC(=O)C(=C)NC(=O)c1csc(C2=NC3c4csc(n4)C4NC(=O)c5csc(n5)C(C(C)(O)C(C)O)NC(=O)C5CSC(=N5)C(=CC)NC(=O)C(C(C)O)NC(=O)c5csc(n5)C3(CC2)NC(=O)C(C)NC(=O)C(=C)NC(=O)C(C)NC(=O)C(C(C)CC)NC2C=Cc3c(C(C)O)cc(nc3C2O)C(=O)OC4C)n1)C(N)=O (stereo not given)
inactive: locus YAL021C, strain ccr4, hits give low values 1.01 | locus YAL026C, strain drs2, hits give low values 1.01 | locus YAL030W, strain snc1, hits give low values 1.01 | locus YBL061C, strain skt5, hits give low values 1 | locus YBR009C, strain hhf1, hits give low values 1 | locus YBR023C, strain chs3, hits give low values 1.01 | locus YBR171W, strain sec66, hits give low values 1.02 | locus YBR231C, strain swc5, hits give low values 1.01 | locus YBR279W, strain paf1, hits give low values 0.986 | locus YCL011C, strain gbp2, hits give low values 1 | locus YCL016C, strain dcc1, hits give low values 1.02 | locus YCL061C, strain MRC1, hits give low values 1.01 | locus YCL069W, strain vba3, hits give low values 1.01 | locus YCR088W, strain abp1, hits give low values 1.02 | locus YDL005C, strain med2, hits give low values 0.993 | locus YDL040C, strain nat1, hits give low values 0.993 | locus YDR001C, strain nth1, hits give low values 1.01 | locus YDR069C, strain doa4, hits give low values 1.01 | locus YDR137W, strain rgp1, hits give low values 1.04 | locus YDR159W, strain sac3, hits give low values 1 | locus YDR195W, strain ref2 1.01 | locus YDR297W, strain sur2, hits give low values 1 | locus YDR334W, strain swr1, hits give low values 1.02 | locus YDR335W, strain msn5, hits give low values 0.991 | locus YDR392W, strain spt3, hits give low values 1.01 | locus YEL003W, strain gim4, hits give low values 1.01 | locus YEL037C, strain rad23, hits give low values 1 | locus YEL061C, strain CIN8 (second series), hits give low values 1.02 | locus YER015W, strain faa2, hits give low values 0.993 | locus YER016W, strain bim1, hits give low values 1 | locus YER111C, strain swi4, hits give low values 1.03 | locus YER155C, strain BEM2 (second series), hits give low values 1.06 | locus YFR010W, strain ubp6, hits give low values 1.01 | locus YGL167C, strain pmr1, hits give low values 1.01 | locus YGL173C, strain kem1, hits give low values 1.01 | locus YGL227W, strain vid30, hits give low values 0.989 | locus YGL240W, strain doc1, hits give low values 1.01 | locus YGL253W, strain hxk2, hits give low values 1.01 | locus YHR013C, strain ard1, hits give low values 1.03 | locus YHR027C, strain rpn1, hits give low values 1.01 | [1] 0.979 | [2] 0.99 | locus YHR142W, strain chs7, hits give low values 1.03 | locus YJL092W, strain hpr5, hits give low values 1.01 | locus YJL095W, strain BCK1 (second series), hits give low values 1.01 | [3] 0.981 | locus YJL115W, strain asf1, hits give low values 1.01 | locus YJL129C, strain trk1, hits give low values 1 | locus YJL154C, strain vps35, hits give low values 1.02 | locus YJL164C, strain tpk1, hits give low values 1.01 | locus YJL166W, strain qcr8, hits give low values 1.02 | locus YJL187C, strain SWE1, hits give low values 1.01 | [4] 0.968 | locus YKL160W, strain elf1, hits give low values 1.02 | locus YKR026C, strain gcn3, hits give low values 0.997 | locus YKR091W, strain srl3, hits give low values 0.984 | locus YLL001W, strain dnm1, hits give low values 1.02 | locus YLL026W, hits give low values 0.995 | locus YLL041C, strain sdh2, hits give low values 1.01 | locus YLR027C, strain aat2, hits give low values 0.999 | [5] 0.987 | locus YLR221C, strain rsa3, hits give low values 0.994 | locus YLR258W, strain gsy2, hits give low values 1.02 | locus YLR262C, strain YPT6 (second series), hits give low values 1.04 | locus YLR320W, strain mms22, hits give low values 1.02 | locus YLR342W, strain FKS1, hits give low values 1.02 | locus YLR357W, strain rsc2, hits give low values 0.969 | locus YLR370C, strain arc18, hits give low values 1 | locus YLR384C, strain iki3, hits give low values 1.01 | locus YML120C, strain ndi1, hits give low values 1 | locus YMR058W, strain fet3, hits give low values 1 | locus YMR125W, strain sto1, hits give low values 1.01 | locus YMR129W, hits give low values 0.999 | locus YMR205C, strain PFK2, hits give low values 1.01 | locus YMR231W, strain pep5, hits give low values 0.983 | locus YNL071W, strain lat1, hits give low values 1.01 | [6] 0.971 | locus YNL209W, strain ssb2, hits give low values 1 | locus YNL248C, strain rpa49, hits give low values 0.994 | locus YNL322C, strain KRE1 (second series), hits give low values 1.02 | locus YNR049C, strain mso1, hits give low values 1.01 | locus YOR001W, strain rrp6, hits give low values 1.02 | locus YOR070C, strain gyp1, hits give low values 1.01 | locus YOR080W, strain dia2, hits give low values 1.02 | locus YOR083W, strain WHI5, hits give low values 1.01 | locus YOR106W, strain vam3, hits give low values 1.03 | [7] 0.981 | locus YOR265W, strain rbl2, hits give low values 1.02 | locus YOR270C, strain vph1, hits give low values 1 | locus YOR290C, strain snf2, hits give low values 1.01 | locus YPL051W, strain arl3, hits give low values 1.01 | locus YPL078C, strain atp4, hits give low values 1.01 | locus YPL106C, strain sse1, hits give low values 0.982 | locus YPL240C, strain hsp82, hits give low values 0.997 | [8] 0.979
